Assay results published in PubChem BioAssay.
Activity calls are given as the source filed them.

Legend:
[1] = molecular target: Albumin (Bos taurus) (UniProt P02769); assay: bovine serum albumin binders on microarray, profiling panel, artefact control for SMM control protein annotation, biochemical, small-molecule microarray, Alexa647 label, 635/667 nm fluorescence (AID 1118); details: BSA-A647 binding, fluorescence 635 nm, higher = more signal;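 also: score merges 667 nm emission intensity and signal-to-noise per printed compound spot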
[2] = small-molecule microarray binders of probe aXIP, primary screen, biochemical, NeuroSMM set, 635/667 nm fluorescence (AID 1119); details: higher = more signal, called active from +8 up or from −8 down;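 also: probe is the protein aXip251-270 applied at 1 µg/mL to compound-printed slides; binding of probe to printed compounds measured as 667 nm fluorescence plus signal to noise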
[3] = small-molecule binders of probe aNOTCH3, primary screen, biochemical, small-molecule microarray, 635/667 nm fluorescence (AID 1120); details: higher = more signal;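 also: probe is a biotin-tagged antibody raised against NOTCH3 rather than NOTCH3 protein; score merges spot fluorescence near 667 nm with spot signal to noise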
[4] = small-molecule binders of probe aNOTCH2, primary screen, biochemical, small-molecule microarray, 635/667 nm fluorescence (AID 1121); details: higher = more signal;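 also: score merges feature fluorescence read at 667 nm with its signal to noise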
[5] = molecular target: Carbonic anhydrase 2 (Homo sapiens) (UniProt P00918); assay: CAII small-molecule binders, profiling panel, biochemical, small-molecule microarray, Alexa647-labelled CAII (AID 1122); details: CAII-A647 binding fluorescence, higher = more signal
[6] = COS7 lysate on small-molecule microarray, probe aHis, 635 nm (AID 1123); details: COS7 cell lysate, fluorescence, higher = more signal;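 also: z-score combines 667nm fluorescence intensity with signal-to-noise per printed compound spot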
[7] = compound binding in COS7 lysate, probe aLAP1, primary screen, cell lysate, small-molecule microarray (AID 1124); details: probe aLAP1, fluorescence, higher = more signal;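 also: lysate comes from COS7 cells expressing LAP1 and is applied at 0.3 µg/mL; score merges spot fluorescence near 667 nm with signal-to-noise over triplicate slides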
[8] = system: Sam68 (KHDRBS1); assay: Sam68 small-molecule binders, primary screen, biochemical, small-molecule microarray, 635 nm fluorescence (AID 1125); details: small-molecule microarray binding, higher = more signal;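 also: score merges 667 nm channel intensity with signal to noise over triplicate slides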
[9] = system: Chordin-like protein 2 (CHRDL2); assay: CHRDL2 small-molecule binders, primary screen, biochemical, small-molecule microarray, 635 nm fluorescence (AID 1126); details: small-molecule microarray binding, fluorescence 635 nm; higher = more signal;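 also: printed compound slides probed with Chrdl2 protein at 4 µg/mL for 1 h at 4 C; score merges 667 nm emission intensity with signal to noise over three replicate slides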
[10] = molecular target: Concanavalin-A (Canavalia ensiformis) (UniProt P02866); assay: ConA small-molecule binders, primary screen, artefact control for SMM control protein annotation, biochemical, small-molecule microarray, Alexa647 label, 635 nm (AID 1127); details: ConA-A647 binding fluorescence, higher = more signal;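 also: z combines 667 nm emission intensity with signal-to-noise across three replicate slides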
[11] = anti-His antibody binders, primary screen, artefact control for SMM control protein annotation, biochemical, small-molecule microarray, 635 nm fluorescence (AID 1128); details: anti-His Alexa647 antibody binding, higher = more signal;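 also: score merges feature fluorescence with signal-to-noise for each printed compound spot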
[12] = system: Human papillomavirus type 1a E7 protein (residues 1-88); assay: HPV1a E7 small-molecule binders, primary screen, biochemical, small-molecule microarray, residues 1-88, 635 nm (AID 1129); details: small-molecule microarray binding, fluorescence 635 nm; higher = more signal
[13] = molecular target: Focal adhesion kinase 1 (Homo sapiens) (UniProt Q05397); assay: small-molecule microarray binders of FAK, primary screen, biochemical, 635/667 nm fluorescence, BSA, DTT (AID 1130); details: PTK2 binding, 635 nm fluorescence, higher = more signal;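 also: composite of spot emission at 667 nm and signal to noise over triplicate slides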
[14] = system: Fibrinogen (Alexa647-labelled); assay: fibrinogen binders on compound microarrays, profiling panel, artefact control for SMM control-protein annotation, biochemical, small-molecule microarray, 635/667 nm fluorescence (AID 1131); details: fibrinogen-A647 binding fluorescence, higher = more signal;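 also: z-score merges 667 nm fluorescence with per-spot signal-to-noise over triplicate slides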
[15] = molecular target: Follistatin (Homo sapiens) (UniProt P19883); assay: follistatin binders on small-molecule microarrays, primary screen, biochemical, small-molecule microarray, 635/667 nm fluorescence (AID 1132); details: FST binding, 635 nm fluorescence, higher = more signal
[16] = molecular target: Fibroblast growth factor 2 (Homo sapiens) (UniProt P09038); assay: FGF2 binders on small-molecule microarrays, primary screen, biochemical, small-molecule microarray, 635/667 nm fluorescence (AID 1133); details: small-molecule microarray binding, FGF2, fluorescence 635/667; higher = more signal
[17] = mitochondrial membrane potential change in A549 cells, profiling panel, cell-based, JC-1 fluorescence, basal, 24 h, 100 nL (AID 1138); details: higher = more signal;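 also: A549 lung adenocarcinoma cells under basal conditions with no added stimulus; test concentration not given here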
[18] = system: Lefty1; assay: Lefty1 binders on small-molecule microarrays, primary screen, biochemical, small-molecule microarray, 635/667 nm fluorescence (AID 1139); details: small-molecule microarray binding, fluorescence 635/667; higher = more signal
[19] = system: wheat germ agglutinin (Triticum aestivum), Alexa647-labelled; assay: wheat germ agglutinin binders on compound microarrays, profiling panel, artefact control for SMM control-protein annotation, biochemical, small-molecule microarray, 635/667 nm fluorescence (AID 1140); details: WGA-A647 binding, 635 nm fluorescence, higher = more signal;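 also: score merges 667 nm feature emission with signal to noise over triplicate slides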
[20] = molecular target: Luciferin 4-monooxygenase (Photinus pyralis) (UniProt P08659); assay: firefly luciferase enzyme inhibitors, primary screen, biochemical, luminescence, purified enzyme, 2006 set (AID 1141); details: SteadyGlo luminescence, 30 min, higher = more signal, called active from +8 up or from −8 down;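 also: cell-free assay with purified firefly luciferase at 100 ng per well in PBS; test concentration not given here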
Sequence of Luciferin 4-monooxygenase (Photinus pyralis) (P08659 whole entry, looked up): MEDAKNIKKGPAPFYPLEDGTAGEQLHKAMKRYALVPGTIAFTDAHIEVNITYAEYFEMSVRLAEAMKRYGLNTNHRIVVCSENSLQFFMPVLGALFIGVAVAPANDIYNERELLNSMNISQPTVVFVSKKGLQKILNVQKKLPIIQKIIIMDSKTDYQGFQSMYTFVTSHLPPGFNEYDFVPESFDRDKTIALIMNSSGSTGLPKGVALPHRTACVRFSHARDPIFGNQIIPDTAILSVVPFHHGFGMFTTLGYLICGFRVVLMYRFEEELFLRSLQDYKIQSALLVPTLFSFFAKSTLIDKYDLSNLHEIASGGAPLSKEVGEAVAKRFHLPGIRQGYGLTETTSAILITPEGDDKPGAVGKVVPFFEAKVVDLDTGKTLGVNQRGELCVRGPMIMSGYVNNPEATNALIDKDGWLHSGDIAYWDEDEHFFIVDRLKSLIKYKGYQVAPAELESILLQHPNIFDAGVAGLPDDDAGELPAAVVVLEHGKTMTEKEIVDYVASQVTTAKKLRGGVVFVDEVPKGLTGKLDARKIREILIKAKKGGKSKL

Sequence of Follistatin (Homo sapiens) (P19883 whole entry, looked up): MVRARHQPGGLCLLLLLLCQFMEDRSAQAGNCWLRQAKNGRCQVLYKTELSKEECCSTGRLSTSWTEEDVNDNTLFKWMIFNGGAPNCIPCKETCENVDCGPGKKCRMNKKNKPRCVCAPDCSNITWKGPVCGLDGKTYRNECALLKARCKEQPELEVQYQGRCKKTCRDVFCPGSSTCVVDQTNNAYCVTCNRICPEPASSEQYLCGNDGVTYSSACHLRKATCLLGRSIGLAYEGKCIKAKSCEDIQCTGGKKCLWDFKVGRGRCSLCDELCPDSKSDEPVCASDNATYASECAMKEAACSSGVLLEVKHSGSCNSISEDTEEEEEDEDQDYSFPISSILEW
Sequence of Fibroblast growth factor 2 (Homo sapiens) (P09038 whole entry, looked up): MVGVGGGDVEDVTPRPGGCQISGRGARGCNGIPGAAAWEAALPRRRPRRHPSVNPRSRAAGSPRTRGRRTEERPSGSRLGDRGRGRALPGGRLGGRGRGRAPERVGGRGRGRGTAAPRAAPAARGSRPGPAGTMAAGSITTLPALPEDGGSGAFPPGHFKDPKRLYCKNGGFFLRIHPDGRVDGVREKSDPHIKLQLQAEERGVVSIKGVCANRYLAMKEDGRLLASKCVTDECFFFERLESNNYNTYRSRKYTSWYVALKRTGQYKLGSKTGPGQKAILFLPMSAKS
Sequence of Focal adhesion kinase 1 (Homo sapiens) (Q05397 whole entry, looked up): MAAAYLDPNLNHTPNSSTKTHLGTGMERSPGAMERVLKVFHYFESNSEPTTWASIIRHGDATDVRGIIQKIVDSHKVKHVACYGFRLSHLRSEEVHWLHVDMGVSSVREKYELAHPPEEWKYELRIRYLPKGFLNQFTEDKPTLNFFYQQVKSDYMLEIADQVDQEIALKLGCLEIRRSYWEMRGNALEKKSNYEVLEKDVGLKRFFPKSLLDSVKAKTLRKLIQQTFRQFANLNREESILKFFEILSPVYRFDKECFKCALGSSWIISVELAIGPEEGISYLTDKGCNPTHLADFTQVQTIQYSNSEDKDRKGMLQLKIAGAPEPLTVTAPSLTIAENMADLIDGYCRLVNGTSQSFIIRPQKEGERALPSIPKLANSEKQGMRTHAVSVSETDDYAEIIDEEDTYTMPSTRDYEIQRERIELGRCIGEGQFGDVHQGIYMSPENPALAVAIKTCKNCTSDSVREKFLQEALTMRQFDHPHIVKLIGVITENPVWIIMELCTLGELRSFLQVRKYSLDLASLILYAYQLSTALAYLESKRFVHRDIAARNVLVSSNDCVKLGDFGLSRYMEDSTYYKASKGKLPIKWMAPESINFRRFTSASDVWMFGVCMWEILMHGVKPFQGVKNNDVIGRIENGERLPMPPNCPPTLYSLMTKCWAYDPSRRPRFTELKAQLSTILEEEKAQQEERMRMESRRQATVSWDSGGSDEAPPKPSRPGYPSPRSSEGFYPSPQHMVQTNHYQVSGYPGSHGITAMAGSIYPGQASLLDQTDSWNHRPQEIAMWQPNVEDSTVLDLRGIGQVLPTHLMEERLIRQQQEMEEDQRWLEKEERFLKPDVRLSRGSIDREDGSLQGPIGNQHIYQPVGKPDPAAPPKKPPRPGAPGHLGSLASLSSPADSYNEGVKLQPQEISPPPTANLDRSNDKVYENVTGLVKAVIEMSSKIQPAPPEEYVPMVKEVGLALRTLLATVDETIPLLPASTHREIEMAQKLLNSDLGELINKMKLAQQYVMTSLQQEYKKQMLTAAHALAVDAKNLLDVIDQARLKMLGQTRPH
Sequence of Albumin (Bos taurus) (P02769 whole entry, looked up): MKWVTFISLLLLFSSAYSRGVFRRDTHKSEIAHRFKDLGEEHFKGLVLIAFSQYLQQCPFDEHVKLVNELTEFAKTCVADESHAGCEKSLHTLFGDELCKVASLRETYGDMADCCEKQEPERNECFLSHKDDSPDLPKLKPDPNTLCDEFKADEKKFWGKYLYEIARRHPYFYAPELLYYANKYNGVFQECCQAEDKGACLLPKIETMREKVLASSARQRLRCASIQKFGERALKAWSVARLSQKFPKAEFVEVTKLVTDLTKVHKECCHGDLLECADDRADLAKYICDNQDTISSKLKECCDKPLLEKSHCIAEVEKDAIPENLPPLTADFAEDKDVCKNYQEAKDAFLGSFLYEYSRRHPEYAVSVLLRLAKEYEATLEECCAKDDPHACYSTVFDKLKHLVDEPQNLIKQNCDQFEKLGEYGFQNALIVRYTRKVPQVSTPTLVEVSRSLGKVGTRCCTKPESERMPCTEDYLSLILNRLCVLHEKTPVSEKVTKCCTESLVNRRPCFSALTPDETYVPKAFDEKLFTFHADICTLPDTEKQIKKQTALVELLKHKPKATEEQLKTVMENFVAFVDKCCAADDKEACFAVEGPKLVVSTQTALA
Sequence of Concanavalin-A (Canavalia ensiformis) (P02866 whole entry, looked up): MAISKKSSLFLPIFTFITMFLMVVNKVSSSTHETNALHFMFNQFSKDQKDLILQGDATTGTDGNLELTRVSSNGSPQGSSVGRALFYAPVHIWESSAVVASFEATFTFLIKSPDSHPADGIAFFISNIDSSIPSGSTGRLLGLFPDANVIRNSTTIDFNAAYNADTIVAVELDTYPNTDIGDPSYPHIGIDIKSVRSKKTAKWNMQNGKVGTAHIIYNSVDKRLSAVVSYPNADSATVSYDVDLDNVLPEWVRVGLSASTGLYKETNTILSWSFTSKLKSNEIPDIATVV

SMILES	composite z-score [1]	composite Z-score [2]	composite z-score [3]	composite z-score [4]	composite z-score [5]	composite z-score [6]	composite z-score [7]	composite z-score [8]	composite z-score [9]	composite z-score [10]	composite z-score [11]	composite z-score [12]	composite z-score [13]	composite z-score [14]	composite z-score [15]	composite z-score [16]	z-score [17]	composite z-score [18]	composite z-score [19]	z-score [20]
NCCCCCCNC(=O)[C@@H]1C[C@@H]2C(=O)NCC(=O)N2[C@@H]1c1cccc(OCCO)c1	0.432	0.671 (inactive)	0.155	0.0001	0.695	1.47	0.758	1.2	1.18	0.828	-0.207	1.23	1.36	0.416	1.46	1.6	1.21	1.52	0.917	-1.66 (inactive)
O=C1C[C@@](C(=O)NCC(F)(F)F)(c2ccc([N+](=O)[O-])cc2)[C@@H](c2ccc(CO)cc2I)N1CC12CC3CC(CC(C3)C1)C2	0.506	0.0839 (inactive)	-0.056	-0.13	0.517	1.48	1.15	1.29	-0.0117	1.12	1.31	0.722	-0.0231	0.93	0.994	1.34	1.73	1.22	0.249	-0.251 (inactive)
COC(=O)[C@H]1N=C(c2ccc(OCCCO)cc2)O[C@H]1c1ccccc1N=[N+]=[N-]	0.177	0.408 (inactive)	0.156	0.273	0.574	2.51	0.285	0.342	0.158	0.656	0.608	1.16	2.19	0.936	0.562	-0.0231	-0.512	-0.401	0.733	-19.2 (active)
C=CCNC(=O)[C@@H]1[C@H]2C(=O)O[C@H](c3ccccc3)[C@H](c3ccccc3)N2[C@H](c2ccc(O)cc2)[C@@]12C(=O)Nc1ccc(C#CC3=CCCCC3)cc12	0.543	0.986 (inactive)	1.22	-0.0857	0.676	1.69	1.24	1.32	0.334	1.04	0.844	1.18	0.721	0.668	1.24	0.494	0.22	1.43	1.06	-0.806 (inactive)
COC(=O)[C@@]1(Cc2ccccc2)[C@H]2c3cc(C(=O)N(C)C)n(Cc4nc5ccccc5[nH]4)c3C[C@H]2CN1C(=O)c1ccccc1	1.01	0.0729 (inactive)	0.266	0.0576	0.826	3.44	0.972	1.24	-0.538	1.09	1.85	1.24	0.872	1.03	0.804	-0.378	0.157	-0.414	0.779	-1.77 (inactive)
O=C1N(Cc2ccccc2)Cc2ccccc2C[C@@]12COC(c1ccc(OCCCO)cc1)=N2	-0.0983	0.852 (inactive)	0.133	0.12	0.461	2.08	0.4	1.22	0.303	0.864	2.26	1.16	0.622	-0.143	1.39	0.22	-0.503	-0.197	0.196	-1.26 (inactive)
COc1ccc([Si](C)(C)[C@@H]2[C@@H](CC(=O)N3Cc4ccccc4C[C@H]3CO)O[C@]3(C(=O)N(Cc4ccc(I)cc4)c4ccccc43)[C@H]2C)cc1	-0.145	0.26 (inactive)	0.0676	-0.133	0.284	0.583	-0.098	1	1.35	0.957	0.521	0.963	0.0916	0.838	1.59	1.65	-0.26	1.58	0.373	0.798 (inactive)
CC[C@H]1C2=C3C(CC[C@H]4C(OCc5ccc(F)cc5C(F)(F)F)OC[C@](C)([C@@H]34)N(C(=O)OC(C)(C)C)C2)C(COC(C)=O)C1COC(C)=O (stereo not given in full)	0.761	-0.0238 (inactive)	0.335	0.173	0.345	2.76	0.2	1.29	-1.23	0.957	1.3	1.17	0.178	0.945	0.165	-1.19	1.74	-0.256	0.509	1.17 (inactive)
CCOC(=O)C1=C[C@@H](C(C)(C)C)N(S(=O)(=O)c2ccc(C)cc2)[C@H]1c1ccc(OC)cc1	0.847	-0.244 (inactive)	0.116	-0.0956	0.392	1.8	0.315	1.3	0.209	1.14	0.772	1.22	1.62	1.02	0.688	0.387	2.61	0.554	0.782	1.95 (inactive)
O=C1O[C@H](c2ccccc2)[C@H](c2ccccc2)N2[C@H]1[C@@H](C(=O)N1CCCCCCC1)[C@]1(C(=O)Nc3ccc(C#CCCO)cc31)[C@H]2c1ccc(O)cc1	0.777	9.39 (active)	2.27	1.18	0.91	4.64	1.53	1.35	1.68	1.17	2.12	1.32	4.55	0.967	1.56	1.71	0.889	1.85	1.68	0.628 (inactive)
COC(=O)C(CC#Cc1ccc2c(c1)[C@]1(C(=O)N2)[C@H](C(N)=O)[C@H]2C(=O)O[C@H](c3ccccc3)[C@H](c3ccccc3)N2[C@@H]1c1ccccc1OCCO)C(=O)OC	0.398	-0.363 (inactive)	-0.248	-0.124	0.434	2.34	0.782	1.13	-0.0393	1.12	1.25	1.22	0.474	0.591	0.917	0.535	-1.05	0.607	0.775	-0.638 (inactive)
